Data taken from PubChem BioAssay (NCATS).
This is one part of the list. Where a call stands in place of a potency, no number is given. Results filed as inconclusive are left out. Active and inactive are the calls of the source. Calls come from the whole dose curve.

biological target: Polyprotein P1234 (Chikungunya virus (strain S27-African prototype)) (UniProt Q8JUX6); test: Selectivity profile for inhibitors of NSP2Pro chikungunya virus (CHIKV): Endogenous NS2/3 peptide Counterscreen (AID 1964103); conditions: Purified CHIKV nsP2 protease, endogenous NS2/3 peptide cleavage; series mostly up to 51 µM; note: nearly all actives have a fitted effect of over 55% in size
Description: PI: Natalia J. Martinez Ph.D.
National Center for Advancing Translational Sciences (NCATS),
National Institute of Health (NIH), Rockville, Maryland
Chikungunya virus (CHIKV) is a mosquito-borne RNA virus that has emerged as one of the most important global arboviral threats in the last decade. Although the first CHIKV vaccine has recently been FDA approved for use in healthy adults at increased risk, to date, there are no available antiviral drugs for CHIKV infection. CHIKV nsP2 protease plays a crucial role in the processing of the viral polypeptide precursor to release enzymes required for viral replication, thus making it a promising drug target for antiviral discovery. Here, we established a high-throughput pipeline to identify small molecule inhibitors of nsP2 proteolytic activity. The pipeline is composed of a suite of 1,536-well in vitro assays to support quantitative high-throughput (qHTS) screening campaigns. Specifically, we developed a fluorescence resonance energy transfer (FRET)-based assay using a fluorogenic peptide substrate encompassing an endogenous cleavage site and purified recombinant protease domain (nsP2pro). Using this assay, we interrogated ~37,000 small molecules, including those in drug repurposing libraries as well as chemically diverse and medicinal chemistry-friendly compounds. Hits were selected for follow-up validation against full-length nsP2 and an additional peptide. FRET-based 1,536-well assays for papain, hepatitis C virus NS3-4A, and human furin proteases were implemented to characterize compound selectivity. […] Novel compounds were identified to be potential nsP2 inhibitors and molecular docking analyses were performed to explain the binding mode of selected hits. In vitro antiviral activity was evaluated for a subset of compounds using a high-throughput CHIKV infection assay. To our knowledge, the pipeline presented here is unprecedented for CHIKV antiviral discovery research.
PROTOCOL TABLE (as described by Inglese J, Shamu CE and Guy RK. 2007)
SEQUENCE No. (e.g., 1, 2, 3, etc.); […] (e.g., Cells, Incubation, Reagent, etc.); VALUE; DESCRIPTION.
1; Control / Compound; 20 nL; Echo 655 acoustic dispenser, Greiner 1536-well solid bottom black plate.
2; Enzyme; 4 uL; BioRAPTR FRD liquid dispenser (Beckman Coulter).
3; Incubation; 15 min; room temperature.
4; Reagent; 4 uL; 2.5 uM endogenous NS2/3 peptide substrate.
5; Incubation; 1 hr; room temperature.
6; Detection; Fluorescence; WiewLux microplate reader (PerkinElmer), 525 nm excitation, 598/25 nm emission.
NOTES (numbers refer to sequence numbers above).
1. Briefly, 20 nL DMSO, positive control ZnAc (20nM final concentration), and test compounds were transferred into a 1,536-well solid bottom black plate (789176-F, Greiner One) via Echo 655 acoustic dispenser (Beckman Coulter). For primary screens, compounds were tested at 7 concentrations, 1:3 dilution points ranging from 25 uM to 34 nM. Follow-up confirmatory screens were carried out at 11 concentrations, 1:3 dilution points from 25 uM to 0.42 nM.
2. Four uL nsP2pro enzyme mix (150 nM final concentration) in 10 mM Tris-HCl pH 8.0 with 0.01% Tween 20 assay buffer was dispensed into the plate using a BioRAPTR FRD liquid dispenser (Beckman Coulter).
3. The plate was incubated at room temperature (protected from light) for 15 min
4. Four microliter of endogenous NS2/3 peptide substrate (peptide 3: TMR-[…]/APSYR-K-QSY7; 2.5 uM final concentration) in assay buffer was added to the plate.
5. After 1 hour, plates were immediately read on a ViewLux high-throughput CCD imager (Exposure = 10 sec, Gain = High, Speed = Slow, Binning = 2X). The above assay was also incorporated in the NCATS HTS facility41, which allowed for robotic liquid and compound dispensing, microplate handling, and fluorescence reading.
Inglese J, Shamu CE and Guy RK, Reporting data from high throughput screening of small molecule libraries, Nature Chemical Biology, 2007, 3(8): 438-441. doi.org/10.1038/nchembio0807-438.
Potency is the fitted concentration of half-maximal effect.

Chain of Polyprotein P1234 (Chikungunya virus (strain S27-African prototype)) (Q8JUX6 whole entry, looked up): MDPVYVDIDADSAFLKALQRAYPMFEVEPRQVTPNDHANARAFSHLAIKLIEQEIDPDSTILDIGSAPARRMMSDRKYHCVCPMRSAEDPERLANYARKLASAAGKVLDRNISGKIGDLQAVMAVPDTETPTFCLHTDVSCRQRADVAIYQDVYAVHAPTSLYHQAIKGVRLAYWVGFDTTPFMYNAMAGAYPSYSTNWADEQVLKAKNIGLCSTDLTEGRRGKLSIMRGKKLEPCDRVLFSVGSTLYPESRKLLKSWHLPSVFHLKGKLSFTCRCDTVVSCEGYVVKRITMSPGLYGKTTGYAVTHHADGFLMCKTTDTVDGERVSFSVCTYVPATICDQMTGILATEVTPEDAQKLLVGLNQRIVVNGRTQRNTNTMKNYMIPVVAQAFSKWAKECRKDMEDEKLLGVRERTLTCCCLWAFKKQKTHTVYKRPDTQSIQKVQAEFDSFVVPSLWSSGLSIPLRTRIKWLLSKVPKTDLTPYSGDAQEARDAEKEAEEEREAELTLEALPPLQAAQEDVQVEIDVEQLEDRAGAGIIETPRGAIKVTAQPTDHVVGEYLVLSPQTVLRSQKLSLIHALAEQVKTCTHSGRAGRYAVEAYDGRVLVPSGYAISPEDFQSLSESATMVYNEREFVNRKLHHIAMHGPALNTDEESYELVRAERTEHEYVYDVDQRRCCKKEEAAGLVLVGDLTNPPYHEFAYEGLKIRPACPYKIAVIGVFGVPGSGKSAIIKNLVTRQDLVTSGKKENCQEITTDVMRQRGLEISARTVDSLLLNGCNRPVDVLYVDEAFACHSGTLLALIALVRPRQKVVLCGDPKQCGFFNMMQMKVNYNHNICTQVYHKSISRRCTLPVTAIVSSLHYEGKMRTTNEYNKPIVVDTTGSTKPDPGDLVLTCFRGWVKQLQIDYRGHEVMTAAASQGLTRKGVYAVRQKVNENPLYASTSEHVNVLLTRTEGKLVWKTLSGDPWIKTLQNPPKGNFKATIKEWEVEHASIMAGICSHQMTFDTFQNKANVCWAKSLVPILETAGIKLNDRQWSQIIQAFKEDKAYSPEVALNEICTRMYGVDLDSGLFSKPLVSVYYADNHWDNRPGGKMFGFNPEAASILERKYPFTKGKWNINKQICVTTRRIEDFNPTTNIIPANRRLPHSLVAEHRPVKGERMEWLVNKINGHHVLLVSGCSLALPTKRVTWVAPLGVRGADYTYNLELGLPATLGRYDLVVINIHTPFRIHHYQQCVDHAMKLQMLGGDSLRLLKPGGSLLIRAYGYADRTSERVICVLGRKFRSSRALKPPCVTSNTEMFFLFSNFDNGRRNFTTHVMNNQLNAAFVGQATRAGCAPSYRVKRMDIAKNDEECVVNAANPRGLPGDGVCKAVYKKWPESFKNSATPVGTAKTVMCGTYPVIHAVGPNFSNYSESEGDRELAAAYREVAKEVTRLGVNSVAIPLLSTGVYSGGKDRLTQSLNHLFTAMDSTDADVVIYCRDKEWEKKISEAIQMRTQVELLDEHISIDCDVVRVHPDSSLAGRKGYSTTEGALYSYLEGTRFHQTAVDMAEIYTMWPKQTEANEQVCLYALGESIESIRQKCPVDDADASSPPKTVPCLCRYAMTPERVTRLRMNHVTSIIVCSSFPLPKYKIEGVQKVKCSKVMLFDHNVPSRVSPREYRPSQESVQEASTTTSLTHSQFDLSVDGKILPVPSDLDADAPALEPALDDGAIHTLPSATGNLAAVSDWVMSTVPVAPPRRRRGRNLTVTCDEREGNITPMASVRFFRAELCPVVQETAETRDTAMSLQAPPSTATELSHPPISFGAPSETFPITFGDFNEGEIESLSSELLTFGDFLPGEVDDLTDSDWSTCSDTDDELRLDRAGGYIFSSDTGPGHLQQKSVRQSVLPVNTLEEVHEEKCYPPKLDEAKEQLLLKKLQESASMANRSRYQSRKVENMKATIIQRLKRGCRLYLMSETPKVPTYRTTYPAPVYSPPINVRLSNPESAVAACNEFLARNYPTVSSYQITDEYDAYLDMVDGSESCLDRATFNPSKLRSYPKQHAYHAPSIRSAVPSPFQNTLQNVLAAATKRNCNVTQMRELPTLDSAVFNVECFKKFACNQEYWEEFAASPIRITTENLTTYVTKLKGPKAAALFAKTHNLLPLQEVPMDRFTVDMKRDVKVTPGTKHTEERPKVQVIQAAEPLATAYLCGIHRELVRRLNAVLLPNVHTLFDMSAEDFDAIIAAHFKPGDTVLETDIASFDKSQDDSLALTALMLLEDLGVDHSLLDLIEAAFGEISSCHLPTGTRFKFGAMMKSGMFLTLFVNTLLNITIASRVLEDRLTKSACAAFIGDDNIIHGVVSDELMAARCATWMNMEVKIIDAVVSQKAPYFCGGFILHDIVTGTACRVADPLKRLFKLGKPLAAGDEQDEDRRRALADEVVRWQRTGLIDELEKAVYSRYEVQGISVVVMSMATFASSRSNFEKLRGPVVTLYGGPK

| SMILES | Potency |
| --- | --- |
| CCOc1ccc(N(Cc2ccccc2)C(=O)c2nc(S(C)(=O)=O)ncc2Cl)cc1 | 4.61 µM (active) |
| CO[C@]1(NC(=O)CSC(F)F)C(=O)N2C(C(=O)O)=C(CSc3nnnn3CCO)CO[C@H]21 | inactive |
| C[C@@H]1C[C@@H](O)[C@@]23CO[C@]2(CO)C[C@@H](O)CC3[C@@]12CC(c1ccoc1)OC2=O (stereo not given in full) | inactive |
| CCc1ccccc1NC(=O)c1cnn(-c2ccc(F)cc2)c1C1CCNCC1 | inactive |
| O=C(O)c1cccc(-n2[nH]c(-c3ccccc3)cc2=O)c1 | inactive |
| CCC(C)C(=O)OC1C(C)C2(O)C(C=C(CO)CC3(O)C(=O)C(C)=CC32)C2C(C)(C)C12OC(=O)C(C)C (stereo not given) | inactive |
| CCOc1ccc(NC(=O)c2c(NC(=O)Cc3ccccc3)sc3c2CCCCC3)cc1 | 16.3 µM (active) |
| Cn1nnnc1Sc1ncnc2n[nH]c(-c3cccc(S(C)(=O)=O)c3)c12 | 4.47 µM (active) |
| CCOc1ccc(NC(=O)c2c(NC(=O)Cc3ccccc3)sc3c2CCC(C)C3)cc1 (stereo not given) | 13 µM (active) |
| Cc1c(S(=O)(=O)O)oc2c1C(=O)C(=O)c1c-2ccc2c1CCCC2(C)C | inactive |
| CC(=O)N[C@@H](C(=O)O[C@H]1CCC(C)(C)[C@@H]2CCC3=C(COC3=O)[C@@]12C)C(C)C | inactive |
| CC1=C(/C=C/C(C)=C/C=C/C(C)=C/C=C/C=C(C)/C=C/C=C(C)/C=C/C2=C(C)CCCC2(C)C)C(C)(C)CCC1 | inactive |
| C[C@@H]1[C@H](O)[C@@H]2OC(=O)C3=C2[C@H](CCC3)[C@@]12C[C@@H](c1ccoc1)OC2=O | inactive |
| Oc1ccc(OC2CCCCO2)cc1 (stereo not given) | inactive |
| N#CSc1cc(SC#N)c(N)nc1N | 0.206 µM (active) |
